This passage reports binding signal results from PMC7862700, “An all-to-all approach to the identification of sequence-specific readers for epigenetic DNA modifications on cytosine”.

Holding throughout (assay): DAPPL (digital affinity profiling via proximity ligation, sequencing); 10 mM Tris-HCl pH 7.5, 50 mM NaCl, 1 mM DTT, 4% glycerol, room temperature, 30 min; GST-TFs on glutathione beads, 16-mer random dsDNA library, 0.1% formaldehyde crosslink after washing; high values mean tight binding
For test [1], the target named is T1, FEV (Homo sapiens, UniProt Q99581 1-238).
T1 sequence: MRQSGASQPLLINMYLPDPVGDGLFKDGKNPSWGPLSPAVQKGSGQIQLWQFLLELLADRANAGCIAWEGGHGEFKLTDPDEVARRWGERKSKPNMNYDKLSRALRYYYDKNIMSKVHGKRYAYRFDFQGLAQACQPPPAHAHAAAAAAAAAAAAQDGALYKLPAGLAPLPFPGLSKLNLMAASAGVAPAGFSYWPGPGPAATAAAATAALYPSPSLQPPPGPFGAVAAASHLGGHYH
As to conditions: protein: recombinant; tags: N-terminal GST; dsDNA, one strand shown. In a few lines: (§1)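 Human transcription factors fused to GST were expressed in yeast, captured on glutathione beads, given DNA barcodes and pooled with a GST-only negative control. Pools were incubated with 200 nmole of a 16-mer random double-stranded DNA library in Tris/NaCl/DTT/glycerol buffer at room temperature for 30 min. They were then washed, crosslinked with 0.1% formaldehyde, proximity-ligated (BsaI/T4 ligase, 1 h, 37 °C), PCR-amplified and sequenced on an Illumina NextSeq500. Binding signal is each 6-mer's read frequency for a factor divided by its frequency for the GST control.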

Test [2] concerns the target ETV5 (Homo sapiens, UniProt P41161 1-510). To be noted: protein: recombinant; tags: N-terminal GST; dsDNA, one strand shown. A digest of the protocol:
as §1

In test [3] the target is HSF1 (Homo sapiens, UniProt Q00613 1-529). As to conditions: protein: recombinant; tags: N-terminal GST; chain copies: 3; dsDNA, one strand shown. A digest of the protocol: as §1
HSF1, sequence (Q00613 whole entry): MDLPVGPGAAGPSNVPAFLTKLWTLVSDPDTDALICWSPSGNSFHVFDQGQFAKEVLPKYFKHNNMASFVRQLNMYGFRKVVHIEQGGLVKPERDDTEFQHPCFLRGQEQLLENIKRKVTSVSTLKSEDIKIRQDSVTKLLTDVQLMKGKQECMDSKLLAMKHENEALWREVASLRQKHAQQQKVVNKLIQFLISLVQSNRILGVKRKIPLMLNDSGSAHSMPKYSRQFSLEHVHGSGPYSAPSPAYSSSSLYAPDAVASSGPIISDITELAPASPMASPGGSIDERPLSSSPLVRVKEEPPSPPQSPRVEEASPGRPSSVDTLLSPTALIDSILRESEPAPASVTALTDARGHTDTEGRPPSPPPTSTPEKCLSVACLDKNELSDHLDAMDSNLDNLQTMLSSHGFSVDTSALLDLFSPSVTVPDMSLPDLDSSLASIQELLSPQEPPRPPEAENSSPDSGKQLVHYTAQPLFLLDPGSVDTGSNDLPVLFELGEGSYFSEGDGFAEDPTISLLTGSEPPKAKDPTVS
The target in test [4] is T2, SPIC (Homo sapiens, UniProt Q8N5J4 1-248).
T2 sequence: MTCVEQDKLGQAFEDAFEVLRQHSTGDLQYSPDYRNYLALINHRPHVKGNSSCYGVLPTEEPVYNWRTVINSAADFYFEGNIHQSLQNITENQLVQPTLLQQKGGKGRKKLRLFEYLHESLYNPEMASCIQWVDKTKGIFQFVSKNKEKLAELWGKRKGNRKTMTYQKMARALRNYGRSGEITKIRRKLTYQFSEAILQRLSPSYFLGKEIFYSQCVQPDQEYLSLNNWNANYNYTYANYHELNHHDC
As to conditions: protein: recombinant; tags: N-terminal GST; dsDNA, one strand shown. A digest of the protocol: as §1

The target in test [5] is ELF4 (Homo sapiens, UniProt Q99607 1-663). As to conditions: protein: recombinant; tags: N-terminal GST; dsDNA, one strand shown. A digest of the protocol:
as §1

Test [6] deals with T3, ELK4 (Homo sapiens, UniProt P28324-2 1-405).
T3 sequence: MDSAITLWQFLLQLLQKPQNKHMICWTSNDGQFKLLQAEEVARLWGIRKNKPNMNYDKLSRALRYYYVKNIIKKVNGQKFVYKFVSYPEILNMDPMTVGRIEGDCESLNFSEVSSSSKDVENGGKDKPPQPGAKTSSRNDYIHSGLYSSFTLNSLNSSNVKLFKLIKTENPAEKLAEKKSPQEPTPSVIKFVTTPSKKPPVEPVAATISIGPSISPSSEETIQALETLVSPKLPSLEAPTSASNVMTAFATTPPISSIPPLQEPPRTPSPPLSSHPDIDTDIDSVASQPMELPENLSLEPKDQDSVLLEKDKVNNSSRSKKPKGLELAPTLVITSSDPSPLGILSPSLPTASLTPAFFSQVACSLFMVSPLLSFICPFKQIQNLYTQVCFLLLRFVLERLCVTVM
To be noted: protein: recombinant; tags: N-terminal GST; dsDNA, one strand shown. In a few lines:
as §1

In test [7] the target is T4, ETV2 (Homo sapiens, UniProt O00321 1-342).
T4 sequence: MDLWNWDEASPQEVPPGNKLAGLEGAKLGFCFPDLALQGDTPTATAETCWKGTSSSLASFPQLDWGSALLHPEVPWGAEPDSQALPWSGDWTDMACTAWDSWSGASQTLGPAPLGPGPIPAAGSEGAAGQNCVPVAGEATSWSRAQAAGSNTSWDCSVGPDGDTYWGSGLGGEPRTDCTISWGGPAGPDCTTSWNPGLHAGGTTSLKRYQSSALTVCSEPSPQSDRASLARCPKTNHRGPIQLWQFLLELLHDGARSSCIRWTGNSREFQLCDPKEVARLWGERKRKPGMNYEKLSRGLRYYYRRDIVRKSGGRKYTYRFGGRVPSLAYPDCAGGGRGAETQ
To be noted: protein: recombinant; tags: N-terminal GST; dsDNA, one strand shown. In a few lines:
as §1

In test [8] the target is T5, ELF3 (Homo sapiens, UniProt P78545 1-371).
T5 sequence: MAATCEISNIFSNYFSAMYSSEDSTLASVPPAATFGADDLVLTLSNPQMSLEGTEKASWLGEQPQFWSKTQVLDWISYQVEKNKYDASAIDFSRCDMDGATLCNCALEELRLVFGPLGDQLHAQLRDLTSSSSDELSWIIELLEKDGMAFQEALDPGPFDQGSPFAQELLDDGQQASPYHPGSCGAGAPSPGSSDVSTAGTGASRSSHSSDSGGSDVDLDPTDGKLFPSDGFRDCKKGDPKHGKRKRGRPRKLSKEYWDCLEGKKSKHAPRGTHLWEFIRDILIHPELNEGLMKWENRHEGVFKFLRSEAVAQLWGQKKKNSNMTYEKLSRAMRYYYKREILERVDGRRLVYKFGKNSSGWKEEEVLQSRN
As to conditions: protein: recombinant; tags: N-terminal GST; dsDNA, one strand shown. In a few lines:
as §1

In test [9] the target is CRX (Homo sapiens, UniProt O43186 1-299). As to conditions: protein: recombinant; tags: N-terminal GST; dsDNA, one strand shown. In a few lines:
as §1

The target in test [10] is ETV1 (Homo sapiens, UniProt P50549 1-477). To be noted: protein: recombinant; tags: N-terminal GST; dsDNA, one strand shown. In a few lines:
as §1

Test [11] deals with T6, ERF (Homo sapiens, UniProt P50548 1-548).
T6 sequence: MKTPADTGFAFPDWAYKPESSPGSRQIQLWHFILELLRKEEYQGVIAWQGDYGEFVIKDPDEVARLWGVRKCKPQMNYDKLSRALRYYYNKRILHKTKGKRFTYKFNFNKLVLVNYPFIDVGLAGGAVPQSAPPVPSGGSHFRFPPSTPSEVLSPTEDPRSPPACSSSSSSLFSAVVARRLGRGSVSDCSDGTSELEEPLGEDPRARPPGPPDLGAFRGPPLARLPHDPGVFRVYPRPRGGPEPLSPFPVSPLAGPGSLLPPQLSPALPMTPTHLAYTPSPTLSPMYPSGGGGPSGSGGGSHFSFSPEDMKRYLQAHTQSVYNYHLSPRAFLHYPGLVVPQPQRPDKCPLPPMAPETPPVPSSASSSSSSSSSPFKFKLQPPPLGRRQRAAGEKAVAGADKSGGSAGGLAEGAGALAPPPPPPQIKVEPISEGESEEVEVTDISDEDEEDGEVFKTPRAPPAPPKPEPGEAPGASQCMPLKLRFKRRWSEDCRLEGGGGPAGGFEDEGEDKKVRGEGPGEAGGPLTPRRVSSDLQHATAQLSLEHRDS
As to conditions: protein: recombinant; tags: N-terminal GST; dsDNA, one strand shown. In a few lines:
as §1

The target in test [12] is T7, ETV3L (Homo sapiens, UniProt Q6ZN32 1-361).
T7 sequence: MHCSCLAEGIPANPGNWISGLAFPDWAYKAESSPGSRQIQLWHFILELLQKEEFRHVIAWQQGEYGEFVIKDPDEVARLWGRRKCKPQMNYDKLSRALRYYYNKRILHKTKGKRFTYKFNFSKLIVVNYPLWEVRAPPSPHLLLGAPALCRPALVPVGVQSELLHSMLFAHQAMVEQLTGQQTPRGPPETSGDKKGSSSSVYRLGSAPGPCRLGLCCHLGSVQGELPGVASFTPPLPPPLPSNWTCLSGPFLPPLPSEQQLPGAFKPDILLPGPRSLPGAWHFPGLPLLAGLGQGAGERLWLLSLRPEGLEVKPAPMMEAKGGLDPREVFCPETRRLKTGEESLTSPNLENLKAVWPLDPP
To be noted: protein: recombinant; tags: N-terminal GST; dsDNA, one strand shown. In a few lines: as §1

The target of test [13] is T8, ETS2 (Homo sapiens, UniProt P15036 1-469).
T8 sequence: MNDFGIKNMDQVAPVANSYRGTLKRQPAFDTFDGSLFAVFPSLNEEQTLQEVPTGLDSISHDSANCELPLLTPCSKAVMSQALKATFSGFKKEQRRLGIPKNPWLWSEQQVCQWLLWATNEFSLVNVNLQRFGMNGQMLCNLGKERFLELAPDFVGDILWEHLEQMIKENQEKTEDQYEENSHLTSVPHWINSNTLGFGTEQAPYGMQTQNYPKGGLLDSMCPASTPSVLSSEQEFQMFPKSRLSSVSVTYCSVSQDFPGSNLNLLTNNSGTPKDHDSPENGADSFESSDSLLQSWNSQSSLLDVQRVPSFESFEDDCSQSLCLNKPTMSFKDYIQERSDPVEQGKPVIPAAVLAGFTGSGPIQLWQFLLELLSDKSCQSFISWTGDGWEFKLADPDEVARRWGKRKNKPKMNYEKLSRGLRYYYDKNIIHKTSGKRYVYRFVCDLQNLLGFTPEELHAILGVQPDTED
To be noted: protein: recombinant; tags: N-terminal GST; dsDNA, one strand shown. In a few lines: as §1

Test [14] has as its target T9, SPDEF (Homo sapiens, UniProt O95238 1-335).
T9 sequence: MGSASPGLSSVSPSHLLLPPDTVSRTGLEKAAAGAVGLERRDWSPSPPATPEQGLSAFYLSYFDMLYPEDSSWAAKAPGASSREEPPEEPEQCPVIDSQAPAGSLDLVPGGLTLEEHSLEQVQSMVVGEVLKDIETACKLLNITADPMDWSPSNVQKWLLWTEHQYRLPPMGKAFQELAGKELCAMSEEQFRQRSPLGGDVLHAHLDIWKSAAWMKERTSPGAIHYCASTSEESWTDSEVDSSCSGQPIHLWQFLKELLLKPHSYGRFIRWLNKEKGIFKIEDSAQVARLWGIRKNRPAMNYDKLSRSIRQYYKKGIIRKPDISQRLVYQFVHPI
As to conditions: protein: recombinant; tags: N-terminal GST; dsDNA, one strand shown. In a few lines: as §1

The target of test [15] is T10, ETV7 (Homo sapiens, UniProt Q9Y603 1-341).
T10 sequence: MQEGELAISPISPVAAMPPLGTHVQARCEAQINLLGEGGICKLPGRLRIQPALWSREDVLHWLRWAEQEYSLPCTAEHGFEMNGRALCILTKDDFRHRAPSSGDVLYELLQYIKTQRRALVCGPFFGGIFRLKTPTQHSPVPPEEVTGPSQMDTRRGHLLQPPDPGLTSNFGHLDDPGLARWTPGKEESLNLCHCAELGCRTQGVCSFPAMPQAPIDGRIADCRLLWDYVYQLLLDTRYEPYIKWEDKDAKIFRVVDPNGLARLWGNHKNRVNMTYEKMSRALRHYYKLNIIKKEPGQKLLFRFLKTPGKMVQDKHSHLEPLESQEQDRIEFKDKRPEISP
To be noted: protein: recombinant; tags: N-terminal GST; dsDNA, one strand shown. A digest of the protocol:
as §1

The target of test [16] is T11, ELF5 (Homo sapiens, UniProt Q9UKW6-2 1-255).
T11 sequence: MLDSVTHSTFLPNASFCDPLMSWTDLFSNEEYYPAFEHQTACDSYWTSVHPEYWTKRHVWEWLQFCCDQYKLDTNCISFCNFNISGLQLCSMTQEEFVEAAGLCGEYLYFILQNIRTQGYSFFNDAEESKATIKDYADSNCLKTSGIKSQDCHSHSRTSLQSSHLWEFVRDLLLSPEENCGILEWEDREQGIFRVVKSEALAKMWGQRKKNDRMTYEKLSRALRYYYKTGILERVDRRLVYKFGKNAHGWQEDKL
To be noted: protein: recombinant; tags: N-terminal GST; dsDNA, one strand shown. A digest of the protocol:
as §1

Test [17] addresses T12, ETV3 (Homo sapiens, UniProt P41162-2 1-143).
T12 sequence: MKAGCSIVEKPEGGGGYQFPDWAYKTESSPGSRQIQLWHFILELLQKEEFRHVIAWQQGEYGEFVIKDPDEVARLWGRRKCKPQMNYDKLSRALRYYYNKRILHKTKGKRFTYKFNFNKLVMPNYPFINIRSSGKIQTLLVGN
As to conditions: protein: recombinant; tags: N-terminal GST; dsDNA, one strand shown. In a few lines: as §1

The target in test [18] is ETV6 (Homo sapiens, UniProt P41212 1-452). As to conditions: protein: recombinant; tags: N-terminal GST; dsDNA, one strand shown. A digest of the protocol: as §1
ETV6, sequence (P41212 whole entry): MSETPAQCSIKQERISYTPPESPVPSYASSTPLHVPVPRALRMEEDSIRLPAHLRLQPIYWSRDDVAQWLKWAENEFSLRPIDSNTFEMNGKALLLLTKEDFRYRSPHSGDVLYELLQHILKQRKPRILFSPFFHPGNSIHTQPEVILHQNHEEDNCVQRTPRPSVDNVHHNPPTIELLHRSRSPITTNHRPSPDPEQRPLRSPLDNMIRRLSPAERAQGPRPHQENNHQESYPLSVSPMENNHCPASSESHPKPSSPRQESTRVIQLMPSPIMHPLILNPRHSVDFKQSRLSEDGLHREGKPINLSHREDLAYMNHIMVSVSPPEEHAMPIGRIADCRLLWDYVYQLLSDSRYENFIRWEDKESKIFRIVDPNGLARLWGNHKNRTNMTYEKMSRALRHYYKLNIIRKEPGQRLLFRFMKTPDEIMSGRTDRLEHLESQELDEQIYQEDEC

ETV5, sequence (P41161 whole entry): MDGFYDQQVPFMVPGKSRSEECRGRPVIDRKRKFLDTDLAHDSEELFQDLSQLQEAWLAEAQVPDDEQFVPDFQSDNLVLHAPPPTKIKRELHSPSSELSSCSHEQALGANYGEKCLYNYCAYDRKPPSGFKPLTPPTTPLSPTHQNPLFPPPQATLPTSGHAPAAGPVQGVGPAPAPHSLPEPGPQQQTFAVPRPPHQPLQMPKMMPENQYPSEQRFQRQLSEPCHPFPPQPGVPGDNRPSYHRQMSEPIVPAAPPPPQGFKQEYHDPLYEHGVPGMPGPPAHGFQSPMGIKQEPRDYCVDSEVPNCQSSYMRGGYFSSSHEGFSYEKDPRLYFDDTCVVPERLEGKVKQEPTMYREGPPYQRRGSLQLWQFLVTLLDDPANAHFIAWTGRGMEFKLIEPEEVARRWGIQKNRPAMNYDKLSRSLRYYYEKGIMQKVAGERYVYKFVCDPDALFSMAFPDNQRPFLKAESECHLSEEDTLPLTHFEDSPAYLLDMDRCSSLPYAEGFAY
CRX, sequence (O43186 whole entry): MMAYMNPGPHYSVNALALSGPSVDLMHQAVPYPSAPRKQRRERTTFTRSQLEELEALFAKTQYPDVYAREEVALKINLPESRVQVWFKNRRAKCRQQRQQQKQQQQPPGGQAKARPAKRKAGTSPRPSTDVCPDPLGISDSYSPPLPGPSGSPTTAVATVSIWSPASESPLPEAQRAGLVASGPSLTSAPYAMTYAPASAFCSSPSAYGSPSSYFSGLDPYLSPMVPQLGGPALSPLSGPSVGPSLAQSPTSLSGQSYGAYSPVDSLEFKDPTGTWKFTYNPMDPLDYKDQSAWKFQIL
ETV1, sequence (P50549 whole entry): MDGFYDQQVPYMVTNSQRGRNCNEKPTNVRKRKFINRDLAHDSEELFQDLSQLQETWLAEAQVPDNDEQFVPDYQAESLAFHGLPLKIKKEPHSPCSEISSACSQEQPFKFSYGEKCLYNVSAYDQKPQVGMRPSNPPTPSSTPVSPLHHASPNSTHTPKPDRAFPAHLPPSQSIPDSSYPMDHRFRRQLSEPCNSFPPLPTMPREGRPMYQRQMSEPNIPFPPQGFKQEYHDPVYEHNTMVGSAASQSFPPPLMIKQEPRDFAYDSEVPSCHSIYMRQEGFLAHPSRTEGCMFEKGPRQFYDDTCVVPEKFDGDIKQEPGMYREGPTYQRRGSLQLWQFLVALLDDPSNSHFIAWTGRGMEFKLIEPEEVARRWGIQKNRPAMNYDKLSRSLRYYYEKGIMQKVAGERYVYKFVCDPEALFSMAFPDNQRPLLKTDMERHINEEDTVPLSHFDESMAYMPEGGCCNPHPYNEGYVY
ELF4, sequence (Q99607 whole entry): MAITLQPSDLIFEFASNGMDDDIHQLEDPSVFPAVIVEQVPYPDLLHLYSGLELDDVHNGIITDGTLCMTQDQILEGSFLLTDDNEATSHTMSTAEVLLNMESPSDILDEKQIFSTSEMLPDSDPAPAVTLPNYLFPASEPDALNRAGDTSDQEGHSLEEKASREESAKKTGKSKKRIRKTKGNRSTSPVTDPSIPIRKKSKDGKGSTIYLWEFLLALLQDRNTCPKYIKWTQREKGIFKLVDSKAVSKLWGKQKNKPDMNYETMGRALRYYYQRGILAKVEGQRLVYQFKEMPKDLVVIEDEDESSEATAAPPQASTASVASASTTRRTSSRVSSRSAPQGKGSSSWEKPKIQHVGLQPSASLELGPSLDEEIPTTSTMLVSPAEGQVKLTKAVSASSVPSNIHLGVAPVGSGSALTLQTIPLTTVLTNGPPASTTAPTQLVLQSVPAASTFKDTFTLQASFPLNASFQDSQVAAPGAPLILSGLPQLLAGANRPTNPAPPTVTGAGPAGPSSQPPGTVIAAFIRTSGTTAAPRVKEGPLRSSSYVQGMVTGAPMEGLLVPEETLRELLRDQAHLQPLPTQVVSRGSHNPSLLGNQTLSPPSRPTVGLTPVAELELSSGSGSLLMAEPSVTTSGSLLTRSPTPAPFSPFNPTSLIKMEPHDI

Consider TGGATG, for which the binding signal is 1.35 fold enrichment (6-mer frequency, TF over GST control) in test [1]; 1.42 fold enrichment (6-mer frequency, TF over GST control) in [2]; 1.52 fold enrichment (6-mer frequency, TF over GST control) in test [3]; 1.46 fold enrichment (6-mer frequency, TF over GST control) in test [4]; 1.49 fold enrichment (6-mer frequency, TF over GST control) in [5]; 1.23 fold enrichment (6-mer frequency, TF over GST control) in [6]. In addition, the binding signal in [7] was 1.49 fold enrichment (6-mer frequency, TF over GST control); in [8] it was 1.65 fold enrichment (6-mer frequency, TF over GST control); in test [9], 1.45 fold enrichment (6-mer frequency, TF over GST control); in [10], 1.54 fold enrichment (6-mer frequency, TF over GST control); in test [11], 1.46 fold enrichment (6-mer frequency, TF over GST control); in test [12], 1.53 fold enrichment (6-mer frequency, TF over GST control). Moreover, the binding signal was 1.4 fold enrichment (6-mer frequency, TF over GST control) in test [13]; 1.53 fold enrichment (6-mer frequency, TF over GST control) in [14]; 1.68 fold enrichment (6-mer frequency, TF over GST control) in test [15]; 1.45 fold enrichment (6-mer frequency, TF over GST control) in test [16]; 1.57 fold enrichment (6-mer frequency, TF over GST control) in test [17]; 1.44 fold enrichment (6-mer frequency, TF over GST control) in test [18].
